PubChem BioAssay (EPA / NIEHS)
Results filed as inconclusive are left out. Activity calls are given as the source filed them. The calls were made as follows, unless noted: active = hit-call score of the fitted dose curve at least 0.9, where 1 is the maximum; inactive = score below 0.9.

What was measured:
[1] = ACEA_ER_80hr: ACEA Biosciences xCELLigence Real-Time Cell Analysis on Estrogen Receptor Agonism for Proliferation (AID 2282667; active = hit-call score of the fitted dose curve at least 0.9, where 1 is the maximum); conditions: T47D proliferation, impedance (xCELLigence), 80 h
Outline: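 Estrogen-driven proliferation is captured as electrode impedance in T47D cells 80 h after compound addition. Test articles ran at 8 concentrations, 1:4 dilutions from 100 uM final, in two replicate plates.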

[2] = ATG_CRE_CIS: Attagene CIS-FACTORIAL HepG2 Assay for human cAMP Responsive Element (CRE) binding protein 3 (AID 2282926); conditions: HepG2 CRE cis-reporter, Attagene multiplexed mRNA; actives raise or lower the signal
Outline: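 Transfected HepG2 were treated for 24 hours, then RNA was extracted and reporter cDNA amplified with sequence-specific primers. Labelled fragments were separated by capillary electrophoresis, and the CRE signal was fitted bidirectionally with DMSO as baseline.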

[3] = biological target: CCAAT/enhancer-binding protein beta (Homo sapiens) (UniProt P17676); experiment: ATG_C_EBP_CIS: Attagene CIS-FACTORIAL HepG2 Assay for human CCAAT/Enhancer Binding Protein (C/EBP) beta (AID 2282927); conditions: HepG2 Attagene cis-factorial transcription factor reporter; actives raise or lower the signal
Outline: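 HepG2, transient MRTU transfection, 24 h treatment. RT-PCR plus CE fluorescence; DMSO negative control, bidirectional fit.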

[4] = ATG_CMV_CIS: Attagene CIS-FACTORIAL HepG2 Assay for human CMV (Internal Marker) (AID 2282928); conditions: HepG2 CMV promoter reporter, transcription factor profiling; actives raise or lower the signal;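 also: endpoint acts as a background internal control marker rather than a target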
Outline: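 Cell system: HepG2, transiently transfected multiple reporter units under cis promoters. Exposure: 24 h. Detection: RT-PCR, FAM labeling, HpaI digestion, capillary electrophoresis. Analysis: bidirectional, DMSO baseline.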

[5] = ATG_DR4_LXR_CIS: Attagene CIS-FACTORIAL HepG2 Assay for human Liver X Receptor (LXR), DR4 submotif (AID 2282929); conditions: HepG2 Attagene DR4 cis-reporter, mRNA transcription; actives raise or lower the signal
Outline: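 Readout: reporter transcript fluorescence after RT-PCR and capillary electrophoresis, fitted bidirectionally against DMSO controls. Human HepG2 liver cells carried transiently transfected multiplexed reporter constructs; endogenous transcription factor activity measured 24 h post-dosing.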

[6] = biological target: Aryl hydrocarbon receptor (Homo sapiens) (UniProt P35869); experiment: ATG_Ahr_CIS: Attagene CIS-FACTORIAL HepG2 Assay for human Aryl Hydrocarbon Receptor (Ahr) (AID 2282930); conditions: HepG2 AhR cis-factorial reporter transcription; actives raise or lower the signal
Outline: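 Endogenous factor activity is tracked through cis-promoter reporter units transfected into HepG2 cells. Transcript levels at 24 h are read by fluorescent RT-PCR and capillary electrophoresis, with activity in either direction scored relative to DMSO.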

[7] = ATG_AP_1_CIS: Attagene CIS-FACTORIAL HepG2 Assay for human Activator Protein 1 (AP-1) (AID 2282931); conditions: HepG2 Attagene cis-factorial AP-1 reporter mRNA; actives raise or lower the signal
Outline: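 Reporter transcripts were measured 24 h after dosing by RT-PCR and capillary electrophoresis of fluorescent fragments. Cells: HepG2 carrying transfected cis-regulated reporter constructs reading endogenous factor activity. Gain or loss fitted against DMSO.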

[8] = ATG_AP_2_CIS: Attagene CIS-FACTORIAL HepG2 Assay for human Activator Protein 2 (AP-2) (AID 2282932); conditions: HepG2 AP-2 cis-reporter, Attagene transcription factor profiling; actives raise or lower the signal
Outline: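 HepG2 cells transiently transfected with cis-element reporter units and exposed for 24 h. Reporter mRNA measured by RT-PCR, FAM labelling, HpaI digestion and capillary electrophoresis. Changes in either direction fitted relative to DMSO.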

[9] = ATG_BRE_CIS: Attagene CIS-FACTORIAL HepG2 Assay for human Bone Morphogenetic Protein (BMP) Response Element (BRE) (AID 2282933); conditions: HepG2 BMP response element reporter, Attagene transcription factor profiling; actives raise or lower the signal
Outline: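 Endogenous transcription factor activity read in transiently transfected HepG2 cells after 24 h chemical exposure. Bidirectional curve fitting against DMSO; readout is reporter transcript level by RT-PCR with capillary electrophoresis of labelled products.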

[10] = biological target: Retinoic acid receptor alpha (Homo sapiens) (UniProt P10276); experiment: ATG_DR5_RAR_CIS: Attagene CIS-FACTORIAL HepG2 Assay for human Retinoic Acid Receptor Alpha (RARE), DR5 submotif (AID 2282934); conditions: HepG2 Attagene cis-factorial RARE DR5 reporter, mRNA; actives raise or lower the signal;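 as to AC50: reporter responds to endogenous RAR alpha beta and gamma in HepG2 not RARA alone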
Outline: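 After 24 h of chemical exposure, transiently transfected HepG2 cells were lysed for total RNA; the DR5-regulated reporter transcript was quantified via RT-PCR and capillary electrophoresis, with activity fitted bidirectionally against DMSO.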

[11] = biological target: Transcription factor E2F1 (Homo sapiens) (UniProt Q01094); experiment: ATG_E2F_CIS: Attagene CIS-FACTORIAL HepG2 Assay for human E2F Transcription Factor 1 (AID 2282935); conditions: HepG2 Attagene cis-reporter, E2F reporter RNA transcripts; actives raise or lower the signal
Outline: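 Endogenous E2F1 activity read through cis-promoter reporter units transfected into HepG2. After 24 h compound treatment, reporter mRNA measured by RT-PCR, HpaI digestion and capillary electrophoresis. Bidirectional fit versus DMSO.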

[12] = ATG_E_Box_CIS: Attagene CIS-FACTORIAL HepG2 Assay for human Enhancer Box (E-box) (AID 2282936); conditions: HepG2 E-box cis-reporter transcription, actives raise or lower the signal
Outline: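 HepG2 cells transiently transfected with multiplexed cis-element reporter units, dosed 24 h; reporter mRNA quantified by RT-PCR, 6-FAM labelling, HpaI digestion and capillary electrophoresis. E-box (USF1) signal fitted bidirectionally vs DMSO.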

[13] = ATG_M_61_CIS: Attagene CIS-FACTORIAL HepG2 Assay for M61 Transcription Factor (Internal Marker) (AID 2282937); conditions: HepG2 Attagene CIS-FACTORIAL M61 internal marker reporter; actives raise or lower the signal
Outline: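 Readout: fluorescent reporter mRNA fragments resolved by capillary electrophoresis after RT-PCR. Transiently transfected human HepG2 cells carried MRTU constructs reporting endogenous TF activity; 24 h chemical exposure; gain or loss of signal fitted relative to DMSO.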

[14] = ATG_EGR_CIS: Attagene CIS-FACTORIAL HepG2 Assay for human Early Growth Response 1 (EGR1) (AID 2282938); conditions: HepG2 Attagene CIS-FACTORIAL EGR reporter mRNA; actives raise or lower the signal
Outline: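 Read-out: fluorescent reporter-mRNA fragments resolved by capillary electrophoresis after RT-PCR, 24 h post-dose in transiently transfected HepG2. Endogenous transcription-factor activity reported via cis-element-regulated reporter units; gain or loss fitted relative to DMSO.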

[15] = ATG_M_19_CIS: Attagene CIS-FACTORIAL HepG2 Assay for M19 Transcription Factor (Internal Marker) (AID 2282939); conditions: HepG2 Attagene CIS-FACTORIAL M19 internal marker reporter; actives raise or lower the signal
Outline: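 Internal marker readout, fitted in both directions against DMSO, from HepG2 cells carrying transfected cis-element reporter constructs; RT-PCR and capillary electrophoresis of reporter mRNA after 24 h exposure.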

[16] = ATG_ERE_CIS: Attagene CIS-FACTORIAL HepG2 Assay for Estrogen Response Element (ERE) (AID 2282940); conditions: HepG2 ERE cis-reporter, Attagene RNA transcript; actives raise or lower the signal
Outline: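 After 24 h compound treatment, RNA from transfected HepG2 cells was reverse-transcribed, reporter cDNA PCR-amplified, FAM-labelled, HpaI-cut and resolved by capillary electrophoresis. ERE-driven cis reporter transcripts reflect endogenous factors; gain or loss scored against DMSO.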

[17] = ATG_Ets_CIS: Attagene CIS-FACTORIAL HepG2 Assay for human Erythroblast Transformation Specific (ETS) (AID 2282941); conditions: HepG2 ETS cis-reporter transcription, actives raise or lower the signal
Outline: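 After transient cis-reporter transfection, HepG2 cells receive test chemical for 24 h. Reporter mRNA levels, measured by RT-PCR and capillary electrophoresis fluorescence, are analysed bidirectionally relative to the DMSO baseline.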

[18] = biological target: Hepatocyte nuclear factor 3-beta (Homo sapiens) (UniProt Q9Y261); experiment: ATG_FoxA2_CIS: Attagene CIS-FACTORIAL HepG2 Assay for human Forkhead box A2 (FOXA2) (AID 2282942); conditions: HepG2 cis-reporter transcription factor activity, 24 h; actives raise or lower the signal
Outline: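 Readout: fluorescent reporter transcripts resolved by capillary electrophoresis after RT-PCR. Transiently transfected HepG2, 24 h compound exposure, endogenous TF activity at cis promoter elements. Gain or loss of signal fitted relative to DMSO.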

[19] = ATG_FoxO_CIS: Attagene CIS-FACTORIAL HepG2 Assay for human Forkhead box O (FoxO) (AID 2282943); conditions: HepG2 Attagene cis-reporter, FoxO element, mRNA; actives raise or lower the signal
Outline: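 Transfected HepG2 reporter cells exposed to test chemical for 24 h; reporter RNA measured by reverse transcription, PCR and fluorescent capillary electrophoresis; curves fitted for increases and decreases against DMSO.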

[20] = ATG_GATA_CIS: Attagene CIS-FACTORIAL HepG2 Assay for human GATA Binding Protein (AID 2282944); conditions: HepG2 GATA cis-element reporter, Attagene multiplex mRNA; actives raise or lower the signal
Outline: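 Reporter transcripts from a GATA cis-regulated unit, among multiplexed reporters in transfected HepG2 cells, were measured by RT-PCR with capillary electrophoresis after 24 h dosing. Induction or loss scored relative to DMSO.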

Measured: AC50

Chain of CCAAT/enhancer-binding protein beta (Homo sapiens) (P17676 whole entry, looked up): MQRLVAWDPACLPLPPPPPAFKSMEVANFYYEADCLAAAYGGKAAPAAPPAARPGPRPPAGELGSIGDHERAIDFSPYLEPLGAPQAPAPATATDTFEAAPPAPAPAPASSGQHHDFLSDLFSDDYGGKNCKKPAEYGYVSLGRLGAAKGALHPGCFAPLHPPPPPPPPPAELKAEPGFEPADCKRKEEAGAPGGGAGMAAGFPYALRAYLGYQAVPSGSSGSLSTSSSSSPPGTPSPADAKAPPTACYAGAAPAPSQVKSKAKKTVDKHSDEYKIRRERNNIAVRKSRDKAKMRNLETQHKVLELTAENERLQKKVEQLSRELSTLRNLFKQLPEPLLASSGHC
Chain of Aryl hydrocarbon receptor (Homo sapiens) (P35869 whole entry, looked up): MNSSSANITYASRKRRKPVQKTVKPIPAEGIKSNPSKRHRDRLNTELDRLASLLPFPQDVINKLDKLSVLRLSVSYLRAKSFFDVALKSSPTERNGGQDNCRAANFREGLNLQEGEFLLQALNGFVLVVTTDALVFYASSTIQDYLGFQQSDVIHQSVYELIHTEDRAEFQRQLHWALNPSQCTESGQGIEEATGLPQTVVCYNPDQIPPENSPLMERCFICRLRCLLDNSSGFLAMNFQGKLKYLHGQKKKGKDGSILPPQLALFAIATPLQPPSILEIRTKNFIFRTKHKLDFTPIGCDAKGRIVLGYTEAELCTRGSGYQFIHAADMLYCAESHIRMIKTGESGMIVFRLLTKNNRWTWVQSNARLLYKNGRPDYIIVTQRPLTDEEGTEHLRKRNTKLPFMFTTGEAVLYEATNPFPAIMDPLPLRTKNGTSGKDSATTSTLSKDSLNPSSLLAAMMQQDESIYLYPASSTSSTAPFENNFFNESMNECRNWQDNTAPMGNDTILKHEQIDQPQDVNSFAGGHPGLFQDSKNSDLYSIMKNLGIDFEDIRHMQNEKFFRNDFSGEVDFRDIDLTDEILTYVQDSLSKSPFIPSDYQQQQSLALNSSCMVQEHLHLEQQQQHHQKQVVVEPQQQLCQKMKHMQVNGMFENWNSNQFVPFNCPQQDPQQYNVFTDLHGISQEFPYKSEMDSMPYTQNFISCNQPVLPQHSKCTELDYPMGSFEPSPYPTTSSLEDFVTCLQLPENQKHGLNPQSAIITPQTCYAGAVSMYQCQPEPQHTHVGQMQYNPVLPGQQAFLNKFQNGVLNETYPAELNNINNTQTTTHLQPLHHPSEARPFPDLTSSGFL
Chain of Hepatocyte nuclear factor 3-beta (Homo sapiens) (Q9Y261 whole entry, looked up): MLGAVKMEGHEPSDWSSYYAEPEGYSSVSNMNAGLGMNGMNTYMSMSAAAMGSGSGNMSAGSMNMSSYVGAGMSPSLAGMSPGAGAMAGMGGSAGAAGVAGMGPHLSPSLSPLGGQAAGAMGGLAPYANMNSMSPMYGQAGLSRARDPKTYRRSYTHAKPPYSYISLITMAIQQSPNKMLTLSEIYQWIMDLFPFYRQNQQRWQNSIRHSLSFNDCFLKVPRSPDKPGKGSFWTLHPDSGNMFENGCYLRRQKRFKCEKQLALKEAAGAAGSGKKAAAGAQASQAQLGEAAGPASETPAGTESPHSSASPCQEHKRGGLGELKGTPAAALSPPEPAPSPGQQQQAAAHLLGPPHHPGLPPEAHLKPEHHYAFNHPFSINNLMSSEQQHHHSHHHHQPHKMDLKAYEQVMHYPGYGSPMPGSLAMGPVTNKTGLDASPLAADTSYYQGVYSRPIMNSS
Chain of Retinoic acid receptor alpha (Homo sapiens) (P10276 whole entry, looked up): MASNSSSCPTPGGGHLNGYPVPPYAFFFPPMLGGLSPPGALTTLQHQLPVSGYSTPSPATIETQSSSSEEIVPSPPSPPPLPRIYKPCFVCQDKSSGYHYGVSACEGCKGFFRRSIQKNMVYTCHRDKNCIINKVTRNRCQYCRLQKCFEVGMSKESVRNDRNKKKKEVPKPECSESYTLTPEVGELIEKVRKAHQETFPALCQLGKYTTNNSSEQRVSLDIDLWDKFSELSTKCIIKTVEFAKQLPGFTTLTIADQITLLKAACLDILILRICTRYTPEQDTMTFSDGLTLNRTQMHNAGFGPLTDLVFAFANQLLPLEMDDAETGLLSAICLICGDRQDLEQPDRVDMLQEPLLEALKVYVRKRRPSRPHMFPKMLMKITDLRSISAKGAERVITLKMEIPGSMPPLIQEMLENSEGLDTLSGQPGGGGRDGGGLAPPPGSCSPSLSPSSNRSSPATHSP
Chain of Transcription factor E2F1 (Homo sapiens) (Q01094 whole entry, looked up): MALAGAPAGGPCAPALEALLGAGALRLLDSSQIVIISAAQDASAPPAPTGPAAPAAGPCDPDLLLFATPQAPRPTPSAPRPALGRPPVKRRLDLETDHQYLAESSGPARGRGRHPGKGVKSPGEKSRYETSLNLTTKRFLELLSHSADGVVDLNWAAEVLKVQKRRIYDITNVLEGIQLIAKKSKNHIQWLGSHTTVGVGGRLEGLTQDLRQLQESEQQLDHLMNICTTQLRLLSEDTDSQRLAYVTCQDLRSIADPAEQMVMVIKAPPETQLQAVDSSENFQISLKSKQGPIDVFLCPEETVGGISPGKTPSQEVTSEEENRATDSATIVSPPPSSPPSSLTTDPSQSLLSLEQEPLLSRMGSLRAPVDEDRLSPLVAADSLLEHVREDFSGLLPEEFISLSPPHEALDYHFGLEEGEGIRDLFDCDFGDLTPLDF

Nc1c(Br)cc([N+](=O)[O-])cc1Br
inactive: all assays above

CCc1cccc(C)c1N(C(=O)C(=O)O)C(C)COC (configuration not stated)
inactive: all assays above

NCC(F)(F)C(F)(F)C(F)(F)C(F)(F)C(F)(F)C(F)(F)F
inactive: all assays above

O=C1C=CC(=O)N1c1ccc(Cc2ccc(N3C(=O)C=CC3=O)cc2)cc1
active: [2] 33.4 µM | [5] 22.7 µM | [9] 51.2 µM | [10] 59.4 µM | [12] 44.9 µM | [14] 21.4 µM
inactive: all other assays above

Cc1cccc(C)n1
inactive: all assays above

CC(C)CC=C(C=O)c1ccccc1
active: [1] 24.1 µM | [5] 84.9 µM | [7] 100 µM | [16] 35.2 µM
inactive: all other assays above

c1ccc(C[P+](c2ccccc2)(c2ccccc2)c2ccccc2)cc1
active: [1] 0.132 µM | [5] 100 µM | [9] 10.7 µM
inactive: all other assays above

O=S(=O)(OCC(F)(F)F)C(F)(F)C(F)(F)C(F)(F)C(F)(F)F
active: [4] 42.3 µM | [5] 104 µM | [7] 48.1 µM | [9] 58.2 µM | [10] 17.6 µM
inactive: all other assays above

OCCCCl
inactive: all assays above

OC(O)C(F)(F)C(F)(F)F
active: [4] 117 µM | [5] 150 µM | [7] 96 µM
not listed: [18]
inactive: all other assays above

O=C1C=CC(=O)N1c1ccccc1
not listed: [18]
inactive: all other assays above

CC(C)CCCC(C)CCO (configuration not stated)
inactive: all assays above

CCCCCCCCCCCCCCCCC
active: [1] 10.5 µM | [16] 25.6 µM
inactive: all other assays above

CO[Si](CCCOCC1CO1)(OC)OC (configuration not stated)
not listed: [18]
inactive: all other assays above
